From PubChem BioAssay
This is a sample that favours compounds with a hit; in the whole collection about 3.8% have one here.
ATXN2 expr inh: ATXN2 expression inhibition; Potency, µM (highest dose often 57 µM), for the others: at the highest dose activity change, negative = inhibition, usual class: inhibitors; HEK-293 ATXN2-luciferase reporter, luminescence, 24 h; AID 1745845; hit rate 0.72% among 360,000; note: % is set by controls: 0 for no effect and ±100 for the full control effect; nearly all actives have a fitted effect of over 55% in size
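ATXN2-luciferase reporter cells (luciferase flanked by upstream and downstream ATXN2 gene portions) were treated 24 h at 37 °C with compounds at up to 57 uM. SteadyGlo luminescence gave expression; GF-AFC fluorescence gave viability.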
S2 tox: cell viability loss in ATXN counter-screen | S2 cells (HEK-293 line with an ATXN2-luciferase reporter) viability, CellTiter-Fluor protease fluorescence, 24 h | Potency, µM (doses to about 56.7 µM), hits mostly cytotoxic | hit rate 0.49% among 400,000 | AID 651635; note: nearly all actives have a fitted effect of over 40% in size
HT1080-NT tox: kills 2HG-producing HT-1080-NT fibrosarcoma cells; HT-1080-NT fibrosarcoma viability, CellTiter-Glo ATP luminescence, 48 h; Potency, µM (titrated, usually from 46.1 µM), for inactives: at the top dose activity, negative = less viability, usual class: cytotoxic; hit rate 1.6% among 360,000;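 note: NT is the 2HG producing partner of a matched IDH1 knockdown line; 0% = DMSO-treated cells and -100% = media-only wells without cells; nearly all actives have a fitted effect of over 55% in size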
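HT-1080-NT fibrosarcoma cells (2HG-overproducing), 750 cells/well in RPMI with 5% FBS, dosed after 2 h and incubated 48 h at 37C. CellTiter-Glo luminescence normalized to DMSO and no-cell wells; concentration-response curves fitted and classed.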
HepG2 tox: counter-screen for TGF-b inhibitors: cytotoxicity in HepG2 cells; HepG2 CAGA-GFP viability, ATP luminescence, 18 h; Potency, µM (series often up to 46.1 µM), for the others: top-dose activity change, negative = cytotoxicity, actives largely listed as cytotoxic; hit rate 0.76% among 410,000; AID 588856
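HepG2 CAGA-GFP cells (1000/well, DMEM with 1% FBS) received compound, then TGF-beta at 500 pg/mL final, and were incubated 18 hours at 37 degrees C. Viability was read by CellTiter-Glo luminescence. Media-only wells were set as complete cell-killing and DMSO as no toxicity.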
HT1080 IDH1KD tx: kills HT-1080 cells with IDH1 knockdown; AID 686971; Potency, µM (titrated, usually from 46.1 µM), for inactives: at the highest dose activity, negative = toxicity, actives largely listed as cytotoxic; HT-1080 IDH1 knockdown viability, ATP luminescence, 48 h; hit rate 2% among 360,000;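 note: 0% = DMSO wells and -100% = cell-free medium wells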
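Luminescent ATP read-out (CellTiter-Glo, 10 min at room temperature) after 48 h compound exposure at 37 °C gave viability of IDH1-knockdown HT-1080 cells. Activity was normalised to DMSO and cell-free wells, then fitted as concentration-response curves.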
TGFb SMAD3 inh: TGF-b pathway inhibition; HepG2 CAGA-GFP TGF-b/SMAD3 reporter, GFP fluorescence, 18 h; TGF-beta stimulated, 500 pg/mL final; AID 588855; Potency, µM (doses to about 46.1 µM), for inactives: top-dose activity, negative = inhibition, usual class: inhibitors; hit rate 1.2% among 410,000; note: % is set by controls: 0 for no effect and ±100 for the full control effect; nearly all actives have a fitted effect of over 65% in size
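TGF-beta reporter screen: HEPG2 CAGA-GFP, 1% FBS, 500 pg/mL TGF-beta final, 18 h; per-cell GFP summed per well; curves fitted and categorized by class.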
An asterisk follows results filed as active; i = inactive; u = inconclusive; x = no result given; [ ] = another dose, or the depositor's remark. Calls come from the whole dose curve; as a rule, active = well fitted curve in the direction sought with a large enough effect; inconclusive = small, poorly fitted or top-dose-only effect, or another doubt; inactive = no such curve, though single readings can be large; an effect the other way counts as inactive or inconclusive. Potency is the fitted concentration of half-maximal effect.

SMILES	ATXN2 expr inh	S2 tox	HT1080-NT tox	HepG2 tox	HT1080 IDH1KD tx	TGFb SMAD3 inh
COc1cccc(Nc2nc(N)c([N+](=O)[O-])c(NCc3ccccc3)n2)c1	x	x	-16.6%	-36.6%	u	u
CC(=O)C1=C(c2ccccc2)N(C(C)=O)n2c(nnc2C2CCCCC2)S1	x	x	x	11.2µM*	x	11.2µM*
CC1=C(C(=O)Nc2ccccc2)C(c2ccncc2)n2nc(SCc3ccccc3Cl)nc2N1 (stereo not drawn)	1.5%	i	x	-7.1%	x	-21.9%
Cc1ccccc1Nc1nnc(-c2ccc(C)c(S(=O)(=O)N3CCCCC3)c2)c2ccccc12	-16.8%	u	x	-22.9%	x	8.3%
OC[C@@H]1CN(Cc2ccc(-c3ccccc3)cc2)C[C@H](n2cnc3c(NCc4ccco4)ncnc32)O1	u	u	20.6µM*	-27.3%	18.4µM*	u
CCOC(=O)c1cc2c(=O)n3ccccc3nc2n(CCOC)c1=NC(=O)C(C)(C)C	-2.7%	x	6.1%	7.94µM*	0.7%	0.6%
O=C1NC(Cc2ccc(O)cc2)c2nc3ccc(Br)cc3c(=O)n2-c2ncccc21 (stereo not drawn)	-1.7%	i	-22.7%	-21.4%	-28.9%	-3.8%
CCN(Cc1ccccc1)c1ccc(/C=N/N=C(N)N)cc1	u	u	18.4µM*	-81.5%	u	u
Cc1cc(C)c(C)c(S(=O)(=O)NC2CCN(Cc3ccccc3)CC2)c1C	0.5%[11.3 µM]	i	u	-52.3%	16.4µM*	u
CCN(CC)CCOc1ccc2c(c1)C(=NO)c1cc(OCCN(CC)CC)ccc1-2	11.2µM*	8.91µM*	10µM*	-71.8%	7.08µM*	11.2µM*
COC(=O)c1ccccc1NC(=O)c1cc[n+](C)cc1	1.1%	i	-2.0%	5.62µM*	2.2%	0.0%
CCc1ccc(CNC(=O)C2CCN(C(=O)c3ccc(-n4ccc5ccccc54)s3)CC2)cc1	x	x	x	-28.8%	x	u
COc1ccccc1/C=C/C=N/n1c(C)nnc1C	32.9%	u	22.9%	0.891µM*	16.2%	-4.7%
O=C1c2ccccc2C(=O)N1c1ccc(S(=O)(=O)N2CCOCC2)cc1	x	x	x	-2.6%	x	-0.3%
Cc1cccc(C)c1NC(=O)CN(C)S(=O)(=O)c1ccc2c(c1)n(C)c(=O)c(=O)n2C	8.7%	i	x	-9.3%	x	u
Cc1ccc(-c2nc(CS(=O)(=O)CC(=O)N3CCN(c4ccccc4)CC3)c(C)o2)cc1	x	x	x	-28.8%	x	11.2µM*
Cc1ccccc1C(=O)Nc1ccc(C(=O)N/N=C/c2ccc(O)cc2)cc1	-20.7%	i	8.2µM*	-28.6%	u	5.5%
COc1cccc(/C=N/NC(=O)C(=O)Nc2ccccc2OC(F)(F)C(F)F)c1	-18.7%	i	-2.5%	-5.2%	-3.3%	7.2%
COc1cccc(NC(=S)NCCC(c2ccccc2)c2ccccc2)c1	-19.4%	i	-19.7%	-8.1%	-22.8%	u
Cc1ccc(S(=O)(=O)N(C)CCN(C)c2nc(-c3cccs3)nc3ccccc23)cc1	x	x	12.1%	x	22.5%	x
CCCCn1c(SCC(=O)c2ccccc2)nc2sc3c(c2c1=O)CCCC3	1.4%	i	x	1.9%	x	21.5%
Cc1ccc(-c2csc(NC(=O)C3CC(=O)N(c4ccc5c(c4)OCCO5)C3)n2)o1 (stereo not drawn)	x	x	x	-36.6%	x	u
OC(C[n+]1ccccc1Cl)c1ccccc1 (stereo not drawn)	x	x	x	-0.1%	x	7.7%
CC(=O)N(C(C)=O)N1C(=O)C2C3c4ccccc4C(c4ccccc43)C2C1=O (stereo not drawn)	x	i	20.6µM*	-21.2%	13µM*	u
O[Si](CCCN1CCCCC1)(c1ccc(F)cc1)C1CCCCC1 (stereo not drawn)	-11.9%	i	u	-41.6%	20.6µM*	34.6%
SMILES	ATXN2 expr inh	S2 tox	HT1080-NT tox	HepG2 tox	HT1080 IDH1KD tx	TGFb SMAD3 inh
O=C1C=C(NCc2ccccc2)c2ccccc2C1=O	-21.9%[11.3 µM]	u	3.66µM*	-109.0%	4.61µM*	u
O=C(CCn1c(=O)c2cccn2c2cccnc21)N1CCN(c2cccc(C(F)(F)F)c2)CC1	x	x	x	-41.9%	x	11.2µM*
O=Cc1ccc(/C=C2/C=Cc3ccccc32)cc1	x	x	x	13.8%	x	4.3%
Cc1ccc(C(=O)NCCc2cccs2)cc1	14.1µM*	i	1.2%	-2.5%	10.5%	4.5%
O=C(CCn1c(=O)c2cccn2c2cccnc21)N1CCN(c2ccccc2)CC1	x	x	x	-19.2%	x	-8.3%
COc1ccc(NC(=O)C(=O)NCCC2CCCCN2S(=O)(=O)c2cccs2)cc1 (stereo not drawn)	u	u	u	5.0%	5.8µM*	1.7%
CN1C(=O)/C(=C2/C=Cc3ccccc3N2CCCS(=O)(=O)O)SC1=S	12.5%	15.8µM*	-1.9%	-0.2%	-16.5%	1.8%
